A selection: hits, their analogues and other compounds. The true share with any hit is near 2.3%.
Mito fusion act: qHTS Assay for Small Molecule Inhibitors of Mitochondrial Division or Activators of Mitochondrial Fusion. 320,000 tested, 0.23% active. S. cerevisiae fusion-defective mutant growth rescue, CellTiterGlo 48 h. AID 485298, 2010. Potency, µM (series often up to 46.1 µM), without a hit: top-dose growth rescue (activation), hits mostly activators; further: potency means the concentration at half of the fitted maximal effect; % of control where 0% means no effect; nearly all actives have a fitted effect of over 45% in size
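S. cerevisiae fusion-defective temperature-sensitive mutants (e.g. fzo1-1, mgm1-5) grown 48 h at 37C in YPEG (ethanol/glycerol non-fermentable) medium with 23 nl compound per well; growth rescue read as CellTiterGlo luminescence.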
miR-21 act: qHTS Assay for Modulators of miRNAs and/orActivators of miR-21 | HeLa miR-21 FLuc reporter, luciferase, 48 h | Potency, µM (highest dose often 38.3 µM), without a hit: top-dose activity change, positive = activation, most hits filed as activators | 340,000 tested, under 10 active;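 further: % of control where 0% means no effect; miR-21 action dims this reporter so a rising signal means less miR-21 action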
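Using DMEM plus 10% FBS, HeLa miR-21-FLuc cells are incubated with test compounds (final up to about 40uM) for 48 hours; firefly luciferase signal is then imaged following reagent-mediated lysis.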
Nrf2 ARE act: qHTS of Nrf2 Activators; AREc32 ARE-luciferase reporter (MCF7-derived line), luminescence, 24 h; AID 624171, 2012; 410,000 tested, 0.31% active; Potency, µM (highest dose often 46.1 µM), without a hit: top-dose activation, hits mostly activators; further: potency means the concentration at half of the fitted maximal effect; % of control where 0% means no effect; nearly all actives have a fitted effect of over 65% in size
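Reporter line AREc32 (ARE-Fluc), seeded overnight in OPTI-MEM with 5% FBS; compound pin-transferred, 24 hr at 37 deg C, 5% CO2; luminescent read-out.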
A549 tox: Nrf2 qHTS screen for inhibitors: counterscreen for cytotoxicity | A549 ARE-Fluc cells, CellTiter-Fluor viability, 18-24 h | 390,000 tested, 0.16% active | Potency, µM (doses to about 46 µM), for inactives: at the top dose activity change, negative = cytotoxicity, actives largely listed as inhibitors; further: potency means the concentration at half of the fitted maximal effect; on the % scale 0 is the no-effect control and ±100 the full control effect
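A549 ARE-Fluc cells in 5% FBS OPTI-MEM, 5000 cells/well, rested 2 h then exposed to compounds in concentration-response for 18-24 h at 37 °C. Viability by CellTiter-Fluor fluorescence (Ex 405/Em 525) after 30 min; luciferase luminescence (BugLite, 15 min, RT) read afterwards.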
Nrf2 inh: Nrf2 qHTS screen for inhibitors | A549 ARE-Fluc reporter, luciferase luminescence, 18-24 h | Potency, µM (top dose mostly 46 µM), inactives show at the highest dose activity change, negative = inhibition, actives largely listed as inhibitors | 360,000 tested, 2.1% active | AID 504444, 2011; further: potency means the concentration at half of the fitted maximal effect; on the % scale 0 is the no-effect control and ±100 the full control effect; nearly all actives have a fitted effect of over 60% in size
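Concentration-response testing used A549 ARE_Fluc cells at 5000 cells/well. Following an 18-24 h compound incubation, viability was read by fluorescence (Ex 405/Em 525) and luciferase output by luminescence.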
* marks the source's active call; other numbers are inactive results; ? = inconclusive; / = no result shown; [ ] = remark or other dose. The call rests on the fitted dose curve; in most records, active means well fitted curve in the direction sought with a large enough effect; inconclusive means small, poorly fitted or top-dose-only effect, or another doubt; inactive means no such curve, though single readings can be large; an effect the other way counts as inactive or inconclusive.

SMILES	Mito fusion act	miR-21 act	Nrf2 ARE act	A549 tox	Nrf2 inh
CCc1ccc(/C=C2\SC(=S)N(CCC(=O)NCCCN3CCOCC3)C2=O)cc1	2%	1%	25%	?	?
Cc1c(NC(=O)c2cccs2)cccc1-c1nc2cc(Cl)ccc2o1	/	-15%	19%	-2%	?
Clc1ccc(Cn2cc3c(n2)-c2cc4ccccc4n2C3)cc1	/	/	/	0%	0%
NNC(=O)c1cc2c(N3CCC(Cc4ccccc4)CC3)ncnc2s1	4%	12%	0%	-12%	26µM*
COc1ccccc1OCC(=O)Nc1nnc(-c2ccco2)s1	?	-17%	11µM*	11%	7%
O=C(O)CCC(=O)Nc1nnc(C(F)(F)F)s1	6%	2%	0%	0%	/
CC(=O)c1sc(C(C)(C)C)cc1NC(=O)/C=C/C(=O)O	-8%	3%	16µM*	-1%	-20%
CC1(C)OC(=O)C2(Cc3c(F)cccc3N3CCCC32)C(=O)O1 (stereo not drawn)	/	/	/	-1%	0%
Cc1ccccc1N(C)S(=O)(=O)c1nnc(NC(=O)c2ccccc2F)s1	5.6µM*	-7%	0%	1%	?
Cc1cccc(OCC(=O)Nc2ccc(-c3nc4ccccc4o3)cc2)c1C	/	-9%	5%	-3%	21µM*
COc1cccc(CNC(=O)Cn2nc(C)c3sc4ccccc4c3c2=O)c1OC	/	-6%	3%	8%	-8%
CCOC(=O)CN(Cc1ccccc1)C(C(=O)NC1CCCCC1)c1ccccc1 (stereo not drawn)	/	?	-1%	12µM*	4.6µM*
Cc1cccc(N=Nc2ccc(O)c3ncccc23)c1	7%	?	?	-27%	?
Cc1ccc(C)c(N2CCN(C(=O)c3cc4sccc4n3C)CC2)c1	0%	5%	0%	-7%	/
COc1cc(SC)ccc1C(=O)NC1CCCCC1	32µM*	-47%	0%	-3%	22%
CNC(=O)c1ccc2nc(-c3cccc(C)c3)c(-c3cccc(C)c3)nc2c1	/	/	/	-1%	-21%
COc1cccc(-c2cc(C(=O)NCc3ccco3)no2)c1	-2%	-51%	1%	-5%	/
O=S(=O)(c1ccc(Cl)cc1)N1CCN(c2nc(-c3cccc(Br)c3)nc3ccccc23)CC1	/	/	/	0%	4%
Cc1ccc(-n2nc3c(=O)n(C(C)C(=O)NCc4ccco4)nc(C)c3c2C)cc1 (stereo not drawn)	-5%	2%	4%	8%	-2%
CN(C)c1ccc(C2CC(c3cccc(NS(C)(=O)=O)c3)=NN2C(=O)c2ccccc2)cc1 (stereo not drawn)	3%	0%	3%	?	23µM*
O=C(NCC(c1cccs1)N1CCOCC1)c1ccccc1NS(=O)(=O)c1cccc([N+](=O)[O-])c1 (stereo not drawn)	-2%	1%	3%	?	21µM*
Cc1ccc(NS(=O)(=O)c2ccc3c(c2)CCO3)cc1C	/	/	/	-1%	?
COc1ccc(Br)cc1CC1C(=O)Nc2ccccc21 (stereo not drawn)	/	24%	4%	2%	7.3µM*
COc1cc2c(cc1OC)C(C)N(C(=O)c1cc3c(s1)-c1c(C)cccc1OC3)CC2 (stereo not drawn)	25µM*	-12%	0%	-1%	?
O=S(=O)(c1ccc(Br)cc1)N1CCN(c2nc(-c3ccccc3)nc3ccccc23)CC1	/	/	/	-3%	20%
SMILES	Mito fusion act	miR-21 act	Nrf2 ARE act	A549 tox	Nrf2 inh
O=C(NCC1CCCN1S(=O)(=O)c1cccs1)c1cccc(F)c1 (stereo not drawn)	9%	/	2%	-13%	13µM*
Cn1c(=O)c2c(nc(NCCO)n2CCCc2ccccc2)n(C)c1=O	-3%	13%	1%	0%	21µM*
O=C(CSc1nccc(-c2cccs2)n1)Nc1cccc(Cl)c1	29%	-2%	?	-4%	?
Cn1c(NC(=O)c2ccc(Br)o2)cc(=O)n(C)c1=O	4%	2%	11µM*	2%	/
COc1ccc(C2=C(c3ccc([N+](=O)[O-])cc3)C(=O)OC2)cc1	-8%	3%	0%	-1%	-2%
O=C(NCc1ccccc1Cl)c1cnc(N2CCCCC2)c2ccccc12	/	24%	4%	4%	/
CCCCCOc1c(Cl)cc(C(=O)N(Cc2ccc(C)o2)C2CCS(=O)(=O)C2)cc1Cl (stereo not drawn)	/	24%	9%	3%	9%
CCOC(=O)c1c(S(=O)(=O)N2CCCC(C(=O)NCc3ccc(Cl)cc3)C2)c(C)n(C)c1C (stereo not drawn)	/	11%	-1%	1%	/
Clc1ccc(CSc2nnc(Cn3cnc4ccccc43)o2)cc1	10%	19%	-1%	-14%	8.2µM*
CCN(CC)C(=O)CSC(Nc1ccc(F)cc1)=C(C#N)C#N	2%	-4%	6%	-18%	4%
Cn1c(=O)c2c(nc(N/N=C/c3cccs3)n2C)n(C)c1=O	-1%	-3%	5%	1%	-8%
Cc1ccc2ncc(C(=O)NCCc3ccc(S(N)(=O)=O)cc3)c(=O)n2c1	/	-2%	3%	-2%	8%
CCc1nnc(NS(=O)(=O)c2ccc(NC(=O)c3cccc([N+](=O)[O-])c3)cc2)s1	-26%	-1%	-1%	5%	1%
O=C(CN1CCC(c2nc3ccccc3s2)CC1)NCc1cccs1	6%	18%	4%	-2%[1.84 µM]	7.3µM*
C=C1C(=O)O[C@H]2C[C@H]1[C@@H](OC(C)=O)C/C(C)=C/CC/C(C)=C\CC[C@]2(C)O	/	/	-2%	?	15µM*
O=c1c2ccccc2oc2cc(Br)ccc12	/	/	?	2%	?
Cn1c(=O)c2cn(Cc3ccc(Cl)cc3)cc2n(C)c1=O	-3%	0%	0%	16%	12µM*
COC(=O)c1sc2cccc(F)c2c1S(=O)(=O)NCc1ccc(Cl)cc1	/	-2%	11µM*	-1%	-19%
